According to PubChem BioAssay AID588343 (Broad Institute, 2011):
Among all 1,200 compounds or so, about 650 (54%) were called active. About 5% were inconclusive and are not listed.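 The calls were made as follows: active = signal-lowering curve whose fitted half-maximal concentration is at or below ten times the top valid dose tested; inconclusive = flat curve with 30 to 70% inhibition, or poor fit; inactive = signal increase, flat within 30%, or potency beyond limit.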 The set was probably picked from earlier hits. A selection follows. Results with a measured potency or affinity are listed apart.

Assay: inhibitors of LMP1-driven NF-kB reporter, dose response, cell-based, HEK293, luciferase, cherry-pick (AID 588343)
Conditions: HEK293 LMP1 TES2 NF-kB luciferase reporter, 16 h; series mostly up to 35 µM

outcome, inactive:
Cc1cc(N)nc(=O)n1C1CC(O)C(CO)O1 (stereo not drawn), O=C1CN(C(=O)c2ccc(F)c(S(=O)(=O)N3CCOCC3)c2)c2ccccc2N1, COc1ccc(C(=O)OCC(=O)c2c[nH]c3ccccc23)cc1OC, O=C(O)c1cc(=O)c2c(OCC(O)COc3cccc4oc(C(=O)O)cc(=O)c34)cccc2o1, Cc1ccc(NS(=O)(=O)c2ccc(NC(=O)C(C)Sc3ccc(Cl)cc3)cc2)c(C)c1 (stereo not drawn), COc1ccc(CNC(=O)COC(=O)[C@@H]2CCCN2C(=O)c2cccs2)cc1, O=[N+]([O-])c1ccc(Cl)c(S(=O)(=O)NCC2CCCO2)c1 (stereo not drawn), CSc1ccc2c(c1)C(N1CCN(C)CC1)Cc1ccccc1S2 (stereo not drawn), O=C(c1ccc(C#CC2(O)CCCCC2)cc1)N1CCN(C(c2ccccc2)c2ccccc2)CC1, COCCNC(=O)NC12CC3(C)CC(C)(CC(C)(C3)C1)C2, COc1cc(CC(=O)N(c2ccccc2)c2nc(C)cs2)cc(OC)c1OC, Clc1ccc(-c2ccnc(Oc3ccc4ccccc4c3)n2)cc1, Cc1ccc(-c2cc(N)n3nc(-c4ccc(C)cc4)cc3n2)cc1, COC(=O)c1ccccc1NC(=O)CC(=O)Nc1ccccc1C(=O)OC, Cc1nc(SCC(=O)c2cccc([N+](=O)[O-])c2)n[nH]1, C[C@H](CO)N1C[C@H](C)[C@@H](CN(C)C(=O)NC2CCCCC2)Oc2c(NS(=O)(=O)c3cn(C)cn3)cccc2C1=O, NC1=NC(=O)NC1(c1ccccc1)c1ccccc1, C[C@H](NC(=O)N1CCn2c1nc1ccccc12)C(=O)NCC1CCCO1 (stereo partly drawn), COc1cc2nc(N3CCN(C(=O)C4CCCO4)CC3)nc(N)c2cc1OC (stereo not drawn), CCOC(=O)OC(C)OC(=O)[C@@H]1N2C(=O)[C@@H](NC(=O)[C@H](N)c3ccccc3)[C@H]2SC1(C)C (stereo partly drawn), CSc1oc(-c2ccc(F)cc2)nc1S(=O)(=O)c1ccc(F)cc1, CC(NC(=O)CCOc1ccccc1)c1ccccc1 (stereo not drawn), O=C(O)c1cn2c3c(ccc(Cl)c3c1=O)OCC2, Oc1cccc(/C=N/NC(=S)NCCN2CCOCC2)c1O, CN(C)CCC(c1ccccc1)c1ccccn1 (stereo not drawn), COC(=O)CN(c1ccccc1F)S(=O)(=O)c1ccc(C)cc1, CC(=O)O[C@H]1CC[C@@]2(C)C(=CC[C@H]3[C@@H]4CC[C@H](C(C)=O)[C@@]4(C)CC[C@@H]32)C1, CN(C)/C=C/C(=O)c1ccc2noc(-c3ccccc3)c2c1
